Data published in PubChem BioAssay AID2459 (The Scripps Research Institute Molecular Screening Center, 2010).
This is one part of the list. A number with no mark means an inactive call. Activity calls are given as the source filed them.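 Rule for the calls: active = average inhibition across triplicates above the hit cutoff set in the primary screen (cut at about 32% in these data); inactive = the rest.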

Molecular target: Female germline-specific tumor suppressor gld-1 (Caenorhabditis elegans) (UniProt Q17339)
Experiment: C. elegans GLD-1 RNA interaction blockers – biochemical, fluorescence polarization, triplicate, confirmation (AID 2459);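 note: 0% = GLD-1 with RNA probe and DMSO and 100% = wells lacking GLD-1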
Conditions: GLD-1/FL-TGE RNA fluorescence polarization, at 5.96 µM, active compounds read high

Sequence of Female germline-specific tumor suppressor gld-1 (Caenorhabditis elegans) (Q17339 whole entry, looked up): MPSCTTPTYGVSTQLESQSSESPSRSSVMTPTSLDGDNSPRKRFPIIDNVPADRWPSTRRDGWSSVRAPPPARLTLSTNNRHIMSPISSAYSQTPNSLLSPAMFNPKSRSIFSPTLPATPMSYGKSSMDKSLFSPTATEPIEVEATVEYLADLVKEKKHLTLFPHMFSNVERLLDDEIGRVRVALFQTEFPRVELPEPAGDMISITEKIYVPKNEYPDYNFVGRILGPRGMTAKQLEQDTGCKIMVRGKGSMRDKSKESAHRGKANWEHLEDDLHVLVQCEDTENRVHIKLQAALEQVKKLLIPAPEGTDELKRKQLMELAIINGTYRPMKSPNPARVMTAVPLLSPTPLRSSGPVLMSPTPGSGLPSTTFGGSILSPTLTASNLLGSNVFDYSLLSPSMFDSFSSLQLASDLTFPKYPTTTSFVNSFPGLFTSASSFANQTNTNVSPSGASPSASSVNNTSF

Row | Compound | inhibition
1 | CN(CCOc1ccccc1)C(=O)c1cc(-c2ccco2)nc2ccccc12 | -3.07%
2 | CC(NC(=O)CSc1nc2c(cc1C#N)CN(C)CC2)c1ccccc1 (stereo not given) | -6.45%
3 | N#C/C(=C(\O)C(F)(F)F)c1nnc2n1CCCCC2 | -8.93%
4 | CNC(=S)NNC(=O)c1oc2nc(-c3ccccc3)cc(-c3ccco3)c2c1N | -4.28%
5 | Cc1ccc(/C=N/NC(=O)COc2ccccc2-c2ccccc2)cc1 | -5.49%
6 | COc1cc(C(=O)NCc2ccc3c(c2)cc(C)n3C)cc(OC)c1OC | 5.96%
7 | Oc1ccc2ccccc2c1N=Nc1nccs1 | 8.17%
8 | Cc1cc2ccccc2n1CCC(=O)O | 10.1%
9 | CCCN(CC(=O)Nc1ccccc1OC)C(=O)CCC(=O)c1ccc(F)cc1 | -0.97%
10 | O=c1[nH]c(=O)c2nc3ccccc3nc2[nH]1 | 101% (active)
11 | COC(=O)CCCC1=CC2=CC(=O)C(C)(OC(=O)c3cccs3)C(=O)C2=CN1c1cccc(C#N)c1 (stereo not given) | 8.48%
12 | COc1ccc(-c2nc(CS(=O)CC(=O)NCc3ccccn3)c(C)o2)cc1 (stereo not given) | 61.1% (active)
13 | O=c1[nH]cccc1-c1nc2ccccc2n1Cc1ccc(Cl)cc1 | -6.98%
14 | COc1ccc(Nc2ccc([N+](=O)[O-])cn2)cn1 | 18.7%
15 | C=C1CCN([C@@H](Cc2ccccc2)C(=O)N2CCOCC2)S(=O)(=O)c2ccccc21 | -0.33%
16 | CN(C)c1ccc(Nc2c3c4c(cccc4n(C)c2=O)C(=O)c2ccccc2-3)cc1 | 63.3% (active)
17 | COC(=O)c1cc(CNC(=O)CC(C)c2ccccc2)ccc1OC (stereo not given) | -6.47%
18 | Cc1ccc(C)c(S(=O)(=O)N2CCN(C(=O)Nc3ccccc3)CC2)c1 | 2.41%
19 | COc1cc([C@H](Cc2ccccc2)NC(C)=O)oc(=O)c1 | 25.8%
20 | CCCn1c(C2CCCN2c2nc(-c3ccc(C)cc3)cs2)nc2cc(Cl)c(N3CCCCC3)cc21 (stereo not given) | -4.07%
21 | COC(=O)c1sc(NC(=S)NC(=O)c2ccc(C)cc2)nc1C | -1.92%
22 | COCCOC(=O)c1sc(=S)n(CCOC)c1N | 47.7% (active)
23 | COc1ccc2[nH]c(C)c(CCN(Cc3cccs3)C(=S)Nc3ccccc3OC)c2c1 | -3.16%
24 | Cc1ccccc1Nc1nc(N)nc(CSc2nnc3ccccn23)n1 | -3.26%
25 | O=C1c2ccccc2C(=O)c2c1cccc2N1CCN(CCO)CC1 | 16.5%
26 | CC1CC(C)CN(S(=O)(=O)c2cccc(C(=O)N3C(=O)c4cccc(N)c4C3=O)c2)C1 (stereo not given) | 1.78%
27 | N#CC1=C(N)C(C#N)(C#N)[C@H](c2ccsc2)[C@H]2COCC=C12 | 7.34%
28 | CCOc1ccc2nc(N3CCCN(C(=O)Nc4ccccc4C)CC3)c(C#N)cc2c1 | 52.2% (active)
29 | CCOc1cc(C2C(C(=O)OC)=CN(C3CCCC3)C=C2C(=O)OC)cc(Br)c1O | 31.8% (active)
30 | O=C1c2ccccc2-c2ncnc3c(N4CCOCC4)cc(N4CCOCC4)c1c23 | -4.23%
